# Assay outcomes: PubChem BioAssay, National Center for Advancing Translational Sciences (NCATS)
# HCV inhibitor – inhibitors of hepatitis C virus infection. Huh7.5.1 HCVcc-Cre infection, luciferase reporter, 44 h. Potency, µM (titrated, usually from 41.8 µM), without a hit: top-dose activity change, negative = inhibition, hits mostly inhibitors. actives 3.4% (n = 340,000); further: on the % scale 0 is the no-effect control and ±100 the full control effect
#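 After 44 h co-culture of compound, cells and HCVcc-Cre (~0.5 moi), substrate is added for 15 min at room temperature and luciferase measured over 15 sec. Cells were seeded at 1,000/well and pre-cultured 4 h.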
# Vaccinia mCherry – inhibitors of vaccinia virus infection (mCherry reporter signal) | Potency, µM (doses to about 36.5 µM), for the others: at the highest dose activity change, negative = inhibition, actives largely listed as inhibitors | AID 720579 | Vaccinia virus mCherry reporter infection, fluorescence | actives 0.63% (n = 310,000); calls by dose curve; tested in A549 cells; further: on the % scale 0 is the no-effect control and ±100 the full control effect; nearly all actives have a fitted effect of over 35% in size
# NS1 function inh – influenza NS1 inhibition; Potency, µM (titrated, usually from 46.1 µM), without a hit: at the top dose activity, positive = more growth; actives 0.4% (n = 270,000); calls by dose curve; further: actives are rising curves; nearly all actives have a fitted effect of over 50% in size
#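 Compounds were scored for reversing the slow growth caused by influenza A NS1 in S. cerevisiae, measured by optical density at 600 nm. Assay medium contained 2% galactose at pH 6.0; NS1-free yeast of the same strain were the positive control.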
# Pf growth 48h – P. falciparum growth inhibition at 48 hours (one generation) | Potency, µM (titrated, usually from 28.7 µM), for the others: at the highest dose activity change, negative = inhibition, most hits filed as inhibitors | P. falciparum luciferase growth in erythrocytes, 48 h | AID 504832 | actives 5.9% (n = 310,000); further: on the % scale 0 is the no-effect control and ±100 the full control effect
#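 A one-generation exposure of luciferase-tagged malaria parasites in RPMI 1640/Albumax erythrocyte culture, 37 C and 5% CO2. Inhibition is inferred from decreased luminescence after adding detection reagent.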
# Pf growth 96h – inhibits malaria parasite growth, 96 h | P. falciparum luciferase reporter growth, 96 h | actives 6.9% (n = 320,000) | Potency, µM (doses to about 28.7 µM), for the others: at the top dose activity change, negative = inhibition, usual class: inhibitors; further: on the % scale 0 is the no-effect control and ±100 the full control effect
#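 Compounds incubated with erythrocytes infected by luciferase-expressing P. falciparum (2% hematocrit, 0.05% parasitemia final) for 96 hours, 37 C in 5% CO2. Growth inhibition scored as decreased luciferase luminescence.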
# VACV Venus inh – vaccinia inhibition (Venus reporter); Vaccinia virus Venus reporter expression, fluorescence; Potency, µM (titrated, usually from 36.5 µM), for the others: top-dose activity change, negative = inhibition, hits mostly inhibitors; actives 0.46% (n = 330,000); calls by dose curve; tested in A549 cells; further: on the % scale 0 is the no-effect control and ±100 the full control effect; nearly all actives have a fitted effect of over 30% in size
# An asterisk follows results filed as active; i = inactive; ? = inconclusive; nt = no result given; [ ] = another dose, or the depositor's remark. Compounds with a hit are over-represented: about 11% of the library has one in this group of screens. Unless noted, the call rests on the fitted dose curve; in most records, active means well fitted inhibition curve with a large enough effect; inconclusive means small, poorly fitted or top-dose-only effect, or another doubt; inactive means no such curve, though single readings can be large or run the other way. Potency means the concentration at half of the fitted maximal effect.
SMILES,HCV inhibitor,Vaccinia mCherry,NS1 function inh,Pf growth 48h,Pf growth 96h,VACV Venus inh
O=c1[nH]c2ccccc2n1CCCN1CCN(C(c2ccccc2)c2ccccc2)CC1,3%[8.37 µM],nt,-14%,12µM*,12µM*,nt
COc1cc(OC)cc(C(=O)Nc2ccc(N3CCOCC3)cc2N2CCOCC2)c1,?,nt,nt,?,13µM*,nt
CCOc1ccc(CCNC(=O)c2ccc(C)c(S(=O)(=O)N3CCOCC3)c2)cc1OCC,10µM*,-4%,nt,nt,nt,-21%
CCn1cc(C(=O)NCc2ccccc2)c(=O)c2cc(F)c(N3CCN(C(=O)c4ccco4)CC3)cc21,11µM*,nt,10%,nt,1.7µM*,?
COc1ccc(N2CC(=O)N(c3ccccc3)C2=S)cc1,4%,i,1%,21%,?,-1%
CCOC(=O)c1sc(NC(=O)CCN2CCN(C)CC2)c(C(=O)OCC)c1C,14µM*,-6%,-6%,5%,8%,-10%
COc1cccc(CNC(=O)CC2C(=O)NCCN2CCCc2ccccc2)c1 (configuration not stated),9%,nt,25%,?,9.3µM*,nt
N/C(=N\OC(=O)CCCc1ccccc1)c1cccc([N+](=O)[O-])c1,23%,-14%,-28%,10%,-14%,-1%
COc1ccc(CNc2ncnc3c2[nH]c2cc(OC)c(OC)cc23)cc1,?,-12%,19%,2.1µM*,1.7µM*,-17%
O=C(CCc1ccc(S(=O)(=O)N2CCOCC2)cc1)NCCCN1CCCC1=O,8%,nt,-3%,-8%,?,nt
Cc1ccc2oc(-c3ccc(NC(=O)c4ccc5c(c4)OCO5)cc3)nc2c1,?,nt,5%,73%,29%,nt
CC(=O)N1CCN(C2=NC(=O)C(=C3CCCCC3)S2)CC1,-10%,-11%,7%,?,-19%,0%
O=C(c1cc2cc(Br)ccc2[nH]1)N1CCC2(CC1)OCCO2,10%,nt,-11%,?,?,nt
O=C(/C=C/c1ccc(Br)o1)NCCCN1CCOCC1,22%,-14%,13%,-12%,13%,-15%
Cc1oc2cc3oc(=O)c(CCC(=O)NCCCN4CCOCC4)c(C)c3cc2c1C,1.6µM*,-11%,17%,-16%,?,-6%
COc1ccc(C2C(C#N)=C(N)N(c3cccnc3)C3=C2C(=O)CCC3)cc1Cn1cc([N+](=O)[O-])cn1 (configuration not stated),-3%,-9%,13%,?,?,-2%
COc1ccc(NC(=O)C(NC(=O)OC(C)(C)C)C(C)OCc2ccccc2)cc1 (configuration not stated),12%,nt,5%,1%,1.7µM*,nt
Cc1ccccc1NC(=O)Cc1nnc(SCC(=O)NC2CCCC2)n1C,3%,-3%,9%,5%,7%,1%
CN(C)S(=O)(=O)c1cc(C(=O)NCCCn2ccc3ccccc32)ccc1Cl,-28%,nt,12%,nt,4.1µM*,nt
Cc1nc(C)c(CC(=O)N2CCc3c([nH]c4ccccc34)C2c2ccccn2)s1 (configuration not stated),5%,-8%,0%,?,10µM*,-12%
CCOc1ccc2[nH]c3c(NCCCOC)ncnc3c2c1,-24%,nt,-1%,nt,?,nt
COc1ccccc1N1CCN(c2ccc(=O)n(CC(=O)O)n2)CC1,nt,-2%,nt,nt,nt,-4%
CN(C)c1ccc(C(=O)/C=C/c2ccc(Br)cc2)cc1,-6%,nt,3%,0%,8%,nt
Cc1nc(NC(=O)c2ccccc2)sc1-c1csc(Nc2cccc(F)c2)n1,nt,nt,-2%,?,4.7µM*,nt
CC1(C)CCCN(Cc2c(O)ccc3c(=O)c(-c4nc5ccccc5s4)c(N)oc23)C1,-2%,i,-10%,?,?,15%
SMILES,HCV inhibitor,Vaccinia mCherry,NS1 function inh,Pf growth 48h,Pf growth 96h,VACV Venus inh
CCOC(=O)c1csc(NC(=O)CSc2nnnn2-c2ccc(OC)cc2)n1,-12%,-2%,-5%,?,?,-4%
COc1ccc(OC)c(NC(=O)COC(=O)CCC2CCCC2)c1,10%,nt,nt,-8%,11%,nt
NC(=O)c1nsc(C(=O)N(c2ccccc2)C(C(=O)NCC2CCCO2)c2ccc3ncccc3c2)c1N (configuration not stated),-14%,2%,-15%,12µM*,?,-7%
COCCCn1c(C(=O)Nc2ccc3c(c2)OCO3)cc2c(=O)n3cccc(C)c3nc21,nt,?,nt,nt,nt,5µM*
COc1ccc(S(=O)(=O)N2CCCCCC2)cc1C(=O)N(C)Cc1ccc(C(C)(C)C)cc1,14µM*,?,17%,?,13µM*,-28%
COc1ccc(C(=O)OCC(=O)Nc2ccc(F)c(F)c2)cc1OC,-21%,i,-5%,nt,-17%,-13%
CCNc1nc(NC(C)C)nc(N(C#N)Cc2ccccc2)n1,?,nt,-7%,?,3%[5.75 µM],?
O=S(=O)(Nc1ccc(NS(=O)(=O)c2ccccc2)c2ccccc12)c1ccccc1,nt,-2%,nt,nt,nt,-2%
CCOC(=O)CSc1nc(Nc2ccc3c(c2)OCO3)c2ccccc2n1,?,-15%,-35%,8.3µM*,8.3µM*,-10%
O=C(Nc1ccc(Cl)cn1)c1ccc(Br)c(S(=O)(=O)N2CCCCC2)c1,?,i,1%,?,6%,-7%
Cc1ccc(S(=O)(=O)N2C[C@H]3C(=O)C[C@@H](c4ccccc4)N(S(=O)(=O)c4ccccc4C)[C@H]3C[C@H]2c2ccccc2)cc1,nt,-4%,nt,nt,nt,4%
COCCCNc1nc2c(c(=O)n(C)c(=O)n2C)n1Cc1cccc(OC)c1,?,nt,0%,-24%,?,-30%
CCN(C(=O)/C=C/c1cc(OC)c(OC)c(OC)c1)C1CCCCC1,-26%,nt,-13%,?,?,nt
CCOC(=O)N1CCC(N2C(=O)c3ccccc3C2Nc2cc(Cl)c(OC)cc2OC)CC1 (configuration not stated),-5%,?,-25%,13µM*,?,0%
NC(=S)N/N=C/c1ccc2c(c1)OCCO2,-22%,11µM*,nt,113%,-7%,10µM*
C#CCOCCOCCOCCNc1nc(N2CCN(C(=O)CCCCCCCCCCNC(=O)Cn3cc(C[C@@H](C)O)nn3)CC2)nc(N2CCN(C(=O)CCCCCCCCCCNC(=O)[C@@H](CCC(=O)O)n3cc(CCCCCN)nn3)CC2)n1,11%,?,nt,1µM*,?,-15%
Cc1ccccc1C(=O)c1cccn1CC(=O)NCCN1CCN(c2cccc(C)c2C)CC1,11µM*,nt,-5%,?,5.9µM*,nt
CCS(=O)(=O)c1ccc2oc(SCC(=O)NCCc3ccccc3)nc2c1,7%,13µM*,-2%,-23%,15%,?
